This note sets out measurements from PubChem BioAssay AID1814 (Broad Institute, 2009).

Out of some 300,000 compounds screened, about 22,000 (7.3%) were called active. About 2% were inconclusive and are not listed. Rule as the data show it: active = activity score below about -60%; inconclusive = mostly about -28% to -61%; inactive = positive scores. Many of the other results were omitted from the sample, so actives are more common in it than they were.

The assay in a line: Activators working through SNCA 5'UTR binding (MLPCN) (AID 1814). The following applies: alpha-synuclein 5'UTR reporter, activators screen; active compounds read low; tested at 7.5 µM.
Consider `c1ccc2sc(C3CCCNC3)nc2c1` (stereo not given), for which the activity score was -63% (active).
Consider `CC(C)(C)c1ccc(OC(=O)N2CCCCC2)cc1`, for which the activity score was -192% (active).
Next, `O=C(Nc1cccc2ccccc12)N1CCC2(CC1)OCCO2`: -71.1% (active); `O=Cc1cn(Cc2ccc(F)cc2Cl)c2ccccc12`: 61.1% (inactive).
To `CCOc1ccc(-c2cc(C)[n+](CCN(CC)CC)c(-c3ccc(OCC)cc3)c2)cc1` belongs 95.2% (inactive); to `C/C(=N/O)c1ccc2ccc3ccccc3c2c1`, -104% (active).
For `CCCCCCCCCCCCn1ccc(=N)cc1`, the activity score is 104% (inactive).
To `CCCCCn1c(=O)c(C(=O)Nc2c(C)n(C)n(-c3ccccc3)c2=O)c(O)c2ccccc21` belongs -108% (active); to `COc1cccc(-c2nc3ccc(N4CCN(C)CC4)cc3[nH]2)c1`, 68.9% (inactive).
For the compound `c1cc2c(cc1[C@H]1OC[C@H]3[C@@H]1CO[C@@H]3c1ccc3c(c1)OCO3)OCO2`, the activity score is 72.8% (inactive).
Take `N#CC1=C(N)Oc2c(c(=O)oc3ccccc23)C1c1ccccc1OC(=O)c1cccs1` (stereo not given): the activity score is -63% (active).
Take `O=C1NC(=O)N(CCc2ccc(F)cc2)C(=O)/C1=C/C=C/c1ccccc1`: the activity score was -115% (active).
Next, `CN(C)C(=O)Oc1ccc2c(c1)O/C(=C\c1ccccc1)C2=O`: -101% (active); `CN(C)CC1Oc2ccccc2OC1(O)c1ccccc1` (stereo not given): -101% (active).
As for `Cc1nc2ccc(N3CCN(C)CC3)cc2nc1C`, the activity score is -72% (active).
